Data from PubChem BioAssay AID623868 (Vanderbilt High Throughput Screening Facility, 2012).
In all, about 2,100 compounds went through this assay and about 760 (36%) were called active. These entries were drawn from the full list. Values without a mark were called inactive.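 Rule for the calls: active = thallium-flux fluorescence traces judged by eye to show enhanced or reduced glutamate response, manual score 1 or -1, so both directions (some results past the limit were not filed as active); inactive = the rest, including fluorescent or raised-baseline compounds.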

Assay: non-GIRK thallium flux modulation in mGlu8 cells, confirmation, counter-screen for GIRK activator project, cell-based, HEK-293 rmGlu8, no GIRK (AID 623868);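 note: extra codes mark interference with 3 for fluorescent and 4 for baseline rise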
Conditions: thallium flux fluorescence, at 10 µM, actives lie on both sides, codes: 1 enhancer, -1 blocker, 0 none, thallium stimulus containing EC20 glutamate

SMILES | manual score
CC(C)CC(=O)NC(=S)Nc1nc(-c2cccc3ccccc23)cs1 | 0
CCOC(=O)Cc1csc(NC(=S)NC(=O)c2ccc(C)cc2)n1 | 1 (active)
Clc1ccc(Cl)c(OCc2cc(-c3ccccc3Cl)on2)c1 | 0
COc1ccc(CN(C)CC(=O)NC(=O)NCc2ccccc2)cc1OC | 0
Cc1cccc2c(=O)cc(C)n(CC(=O)N3CCCCC3)c12 | -0.5
O=C(NC(=S)NC1CCCCCC1)c1cncc(Br)c1 | 1 (active)
Fc1ccccc1/C=N/NC(=S)Nc1ccc(Cl)cc1Cl | 0
S=C(N/N=C/c1ccccc1)N1CCOCC1 | 1 (active)
COc1cccc(NC(=O)CSc2nnc(-c3ccoc3C)n2-c2ccccc2)c1 | 0
CCCN(CC1CC1)C(=S)Nc1ccc(Oc2ccccc2)cc1 | 0
Cc1nc2c(-c3ccccc3)c(C)[nH]n2c(=O)c1Cl | 0
Fc1cccc(-n2c(-c3ccco3)nc3nc4ccccc4nc32)c1 | 0
C(/C=C/C=C/Nc1ccccc1)=Nc1ccccc1 | 3
CCOc1cc(C)nc(N2CCN(C3CCCCC3)CC2)n1 | 0
C/C(=N\NC(=S)NCCc1ccccc1)c1cccs1 | 3
O=C(NCCSc1c[nH]c2ccccc12)c1ccco1 | 0
COc1ccc(CO/N=C/c2c(C)[nH]c(=O)[nH]c2=O)cc1 | 0
Cc1cccc(OCC(=O)NC(=S)Nc2ccccc2N2CCOCC2)c1 | 0
Cc1ccccc1C(=O)Nc1ccc2nc3n(c(=O)c2c1)CCC3 | 0
CC(/C=N/n1c(C2CCCCC2)n[nH]c1=S)=C\c1ccccc1 | 1 (active)
COC(=O)c1ccc(C(=O)NC(=S)Nc2nc3c(s2)CCCC3)cc1 | 1 (active)
N#C/C(=N\Nc1ccc(Cl)cc1)C(=O)c1ccccc1 | -1 (active)
O=C(Cc1csc(Nc2nc(=S)[nH]c3ccccc23)n1)NCc1cccc(Cl)c1 | 1 (active)
O=C(NC(=S)Nc1ccccc1)c1csnn1 | 1 (active)
COc1ccc(C)cc1S(=O)(=O)Nc1cccc(Cl)c1Cl | 0.5
COc1ccc(C)cc1NC(=O)NCCC1=CCCCC1 | 0

SMILES | manual score
Cc1cc(NC(=O)c2ccco2)ccc1NC(=O)Cc1cccs1 | 0
Cc1ccc(S(=O)(=O)N/N=C/c2ccc(OC3CSC3)cc2)cc1 | 0
CCNC(=S)N/N=C1\CCCCc2ccccc21 | 0.5
CCCn1c(O)c(N=NC(=O)c2ccco2)c2ccccc21 | 1 (active)
Cc1ccccc1C(=O)NNC(=O)C(=O)Nc1cccc(Cl)c1C | 1 (active)
C=CCOc1ccc(/C(O)=C2/C(=O)C(=O)N(CCCN3CCOCC3)C2c2ccccc2)cc1 (stereo unspecified) | 0
CCOc1ccc(OCCSc2nc3ccccc3[nH]2)cc1 | 0
Cc1ccc(C2C3=C(NCCN=C3c3ccccc3)C(=O)N2c2ccccc2)cc1 (stereo unspecified) | 0
CCOC(=O)c1ccc(N2C(=O)C(O)=C(C(C)=O)C2c2ccccc2)cc1 (stereo unspecified) | -0.5
CC(C)CN1C(=O)/C(=C/c2cccs2)NC1=S | 1 (active)
O=C(NNc1ncc(C(F)(F)F)cc1Cl)c1c(Cl)cccc1Cl | 0.5
CNC(=S)SCCOc1ccc(C)cc1 | 3
Cc1ccc(NC(=O)Cc2c(Cl)cccc2Cl)cc1S(=O)(=O)N(C)C | 0
CCN(CC)C(=O)CSc1nnc(NC(=O)CCc2ccccc2)s1 | 0
COc1cccc(C(=O)NC(=S)Nc2ccc3c4c(cccc24)CC3)c1 | 1 (active)
C=CCOc1cccc(C2C(C(=O)c3ccc(C)o3)=C(O)C(=O)N2c2nccs2)c1 (stereo unspecified) | 3
O=C(CN1C(=O)/C(=C/c2ccccc2F)Oc2ccccc21)N1CCN(c2ccccn2)CC1 | 0
CCN(CC)c1ccc(/C=C2/C(=O)c3ccc(C(=O)O)cc3C2=O)cc1 | 3
COc1ccc(C2CC(c3ccc(Cl)c(Cl)c3)Nc3nc(N)nn32)cc1 (stereo unspecified) | 0
CCN(CC)S(=O)(=O)c1csc(C(=O)NCc2ccccc2)c1 | 0
Cc1[nH]n(-c2cccc3ccccc23)c(=O)c1/C=N/c1sc2c(c1C#N)CCC2 | 1 (active)
O=C(Nc1ccc(F)cc1)c1cccc2c1C(=O)N(Cc1ccccn1)C2 | 0
COc1ccccc1N1CCN(C(=O)CCn2c(=O)[nH]c3ccsc3c2=O)CC1 | 0
O=C(NC(=S)Nc1nc2c(ccc3ccccc32)s1)c1cccs1 | 1 (active)
O=c1c2cc(Cl)ccc2[nH]c(=S)n1Cc1cccs1 | 1 (active)
O=C(NC(=S)Nc1ccc(N2CCOCC2)c(Cl)c1)c1cncc(Br)c1 | 1 (active)

SMILES | manual score
COc1cc2c(cc1NC(=O)COc1ccccc1OC)oc1ccccc12 | 0
CCCCCNc1nc(-c2ccccc2)cs1 | 0
Cc1[nH]n(-c2ccccc2)c(=O)c1N=Nc1nccs1 | 1 (active)
N=c1c(C(=O)NCc2ccco2)cc2c(=O)n3ccccc3nc2n1CCc1ccccc1 | 0
CSC(=O)NC12CC3CC(CC(C)(C3)C1)C2 | 0
CN(c1ccccc1)S(=O)(=O)c1ccc(NC(=S)NC(=O)c2ccccc2)cc1 | 0
COc1cccc(NC(=O)Cn2nnc(C(=O)Nc3ccccc3)c2N)c1 | 0
CCN(CC)CCN(CC)Cc1ccccc1Br | 0
CCN(CC)CCCn1c(=S)[nH]c2cc(Cl)ccc2c1=O | 0
COc1cccc(C(=O)NC(=S)N2CCN(c3ccc(C(F)(F)F)cc3[N+](=O)[O-])CC2)c1 | 1 (active)
Cc1ccc(OCC(=O)NNC(=O)C(C)Sc2ncnc3sc(C)c(C)c23)cc1 (stereo unspecified) | 1 (active)
COc1ccccc1C(=O)NNC(=S)NC(=O)c1ccco1 | 1 (active)
CCOC(=O)c1c2n(c3c(NCc4ccccc4)ncnc13)CCCC2 | -1 (active)
CC(C)CNC(=S)NC(=O)c1ccc([N+](=O)[O-])cc1 | 1 (active)
CCOC(=O)C1=C(NC(=S)NC(=O)c2ccccc2)c2ccccc2CC1C(C)C (stereo unspecified) | 0
O=c1c2ccccc2nc(-c2ccccc2)n1/N=C/c1ccc([N+](=O)[O-])cc1 | 0
O=C1/C(=C/c2ccc(N3CCCC3)cc2)NC(=S)N1C1CC1 | 3
O=C(CSc1nc(CCC2CCCC2)nc2ccccc12)NCc1ccc2c(c1)OCO2 | 0.5
CCCCc1cc(=O)oc2cc(C)cc(O)c12 | -0.5
CC(Nc1ccc(Br)cn1)c1cc(Cl)ccc1O (stereo unspecified) | 0
Cc1ccc2nsnc2c1S(=O)(=O)Nc1cccc2nsnc12 | 1 (active)
CC1(C)Cc2cccc(OCC(=O)Nc3ccccc3N3CCOCC3)c2O1 | 0
O=C(NC(=S)Nc1nc2ccccc2s1)c1cccs1 | 1 (active)
CC(=O)c1c(C)[nH]c(C(=O)COc2cc(C)cc(C)c2)c1C | 0
CCOC(=O)c1cc(-c2ccc(Cl)cc2)nc2c1c(C)nn2CCC#N | 0
Cc1cc(C)c2nc(SC(C)C(=O)NCC(=O)Nc3ccc(F)c(F)c3F)cc(C)c2c1 (stereo unspecified) | 1 (active)

SMILES | manual score
COc1ccc(OC)c(NC(=O)C2CC(=O)N(c3ccc(Br)cc3)C2)c1 (stereo unspecified) | 0
Cc1ccc(-n2[nH]c(C)c(/C=N/c3ccccn3)c2=O)cc1 | 0.5
O=C(NNC(=O)c1cccnc1SCc1cccc([N+](=O)[O-])c1)c1cccnc1 | 0
COc1ccc(S(=O)(=O)NCCC(=O)NC2CCCCCCC2)cc1 | 0
Cc1cc(C)c2oc(-c3ccc(C)c(NC(=S)NC(=O)c4cccs4)c3)nc2c1 | 1 (active)
S=C(N/N=C/c1ccccc1Cl)Nc1ccccc1 | 0
CC1CCC/C(=N\NC(=O)COc2ccc(Cl)cc2Cl)C1 (stereo unspecified) | 0
N=c1n(CCN2CCCCC2)c2ccccc2n1CC(O)COc1ccccc1 (stereo unspecified) | 0
CCc1nc(SCC(=O)Nc2nnc(CC)s2)c2c(C)c(C)sc2n1 | 1 (active)
CCCc1cc(=O)n2[nH]c(-c3ccc(Br)cc3)cc2n1 | 0
CC1(C)NC(=O)N(CC(O)COc2ccc(-c3ccc(C#N)cc3)cc2)C1=O (stereo unspecified) | 0
CCOC(=O)/C(=C\C=C1/Sc2cc(OCC)c(OCC)cc2N1CC)C(C)=O | 3
CC(C)CNC(=S)Nc1ccc(Oc2ccccc2)cc1 | 0
COc1ccc2c(c1)Sc1ccccc1N2CCN(C)C | 0
CCc1ccc2c(c1)c(N=NC1=NC(=O)CS1)c(O)n2CC | 1 (active)
COC(=O)C1=C(C)NC(=O)/C1=C\c1ccco1 | 0
O=C(Nc1nc(-c2ccccc2)c(-c2ccccc2)o1)c1ccc(F)cc1 | 1 (active)
COC(=O)c1ccc(NC(=S)NC(=O)c2cc(-c3ccccc3)nc3ccccc23)cc1 | 1 (active)
Cc1cccc(C)c1NC(=S)NC(=O)c1ccccc1F | 1 (active)
O=C(Nc1ccccc1)c1ccccc1NS(=O)(=O)c1ccc(Cl)s1 | 0.5
CCOC(=O)Cc1csc(NC(=S)NC(=O)C(C)(C)C)n1 | 1 (active)
COC(=O)c1onc(C(=O)c2ccccc2)c1C(=O)OC | -1 (active)
CSc1nc2ccccc2cc1/C=C(\C#N)c1cccc(C)c1 | 0
